# Hits are enriched below; roughly 2.7% of the tested compounds scored in any of these assays.
# TCR CD3 inh – blocks the human TCR-CD3 interaction; inhibition, % at 9.4 µM; 360,000 compounds, 0.37% hits; TAMRA-labeled TCR probe fluorescence, biochemical; in the data active = inhibition above about 19%;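 note: recombinant mutant TCR 2C K166C tagged with TAMRA read by polarization; 0% = receptor in buffer alone and 100% = receptor with positive control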
# pPAFAH FP inh – inhibitors of human plasma PAF acetylhydrolase (pPAFAH). 330,000 compounds, 1.5% hits. inhibition, % at 3.39 µM. recombinant pPAFAH, FP-rhodamine probe fluorescence polarization. Q13093. AID 463082;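 active = inhibition above the mean inhibition across the screen plus 3 SD, cut at about 25% in these data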;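 note: inhibitors block binding of the rhodamine activity-based probe so polarization drops; 0% = enzyme with DMSO and 100% = wells lacking pPAFAH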
# PAFAH1B3 FP inh – blocks human PAF acetylhydrolase 1B catalytic subunit 3; Q15102; recombinant PAFAH1B3, FP-rhodamine probe, fluorescence polarization; inhibition, % at 3.39 µM; 340,000 compounds, 0.28% hits;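 active = inhibition above the screen-wide average of all tested compounds plus 3 SD, cut at about 25% in these data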;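 note: 0% = enzyme with DMSO only and 100% = wells lacking PAFAH1B3 protein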
# Target sequence (Q15102 whole entry, looked up): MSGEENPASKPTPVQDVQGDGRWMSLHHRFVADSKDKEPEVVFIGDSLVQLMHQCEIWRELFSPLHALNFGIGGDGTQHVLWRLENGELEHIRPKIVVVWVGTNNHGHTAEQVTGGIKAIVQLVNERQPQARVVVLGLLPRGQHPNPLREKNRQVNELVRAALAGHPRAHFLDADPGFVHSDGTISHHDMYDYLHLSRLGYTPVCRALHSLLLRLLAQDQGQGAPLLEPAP
# PAFAH2 FP inh – PAFAH2 (human) inhibition; Q99487; recombinant PAFAH2, FP-rhodamine activity probe, fluorescence polarization; inhibition, % at 3.39 µM; 340,000 compounds, 0.99% hits; AID 492956;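 active = inhibition above the mean over all tested compounds plus 3 SD, cut at about 30% in these data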;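 note: inhibitors block probe labeling of enzyme so polarization drops; 0% = enzyme with DMSO and 100% = wells lacking PAFAH2 protein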
# PAFAH1B2 inh – blocks human PAF acetylhydrolase 1b catalytic subunit 2; P68402; recombinant PAFAH1B2, FP-rhodamine activity probe, fluorescence polarization; inhibition, % at 3.39 µM; 340,000 compounds, 1.2% hits; AID 492953;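 active = inhibition above the mean of all tested compounds plus 3 SD, cut at about 24% in these data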;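 note: 0% = enzyme with DMSO and 100% = wells lacking PAFAH1B2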
# Target sequence (P68402 whole entry, looked up): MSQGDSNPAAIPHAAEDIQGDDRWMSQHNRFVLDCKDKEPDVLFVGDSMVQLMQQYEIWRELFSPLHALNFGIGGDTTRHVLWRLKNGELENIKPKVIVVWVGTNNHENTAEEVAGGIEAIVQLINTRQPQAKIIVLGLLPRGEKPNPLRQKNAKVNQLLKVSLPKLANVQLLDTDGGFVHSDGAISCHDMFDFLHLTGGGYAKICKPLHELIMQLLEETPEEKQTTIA
# Active calls of the source: *; nt = not tested or not shown.
SMILES,TCR CD3 inh,pPAFAH FP inh,PAFAH1B3 FP inh,PAFAH2 FP inh,PAFAH1B2 inh
O=C(NCc1cccc(OC(F)(F)F)c1)c1cccc2c1C(=O)c1ccc(-c3ccc(F)cc3OCc3ccccc3)cc1S2(=O)=O,-10,15,-8,-10,-9
C#CCn1cc(/C=N/Nc2nc3ccccc3[nH]2)c2ccccc21,-5,29*,24,23,16
Cc1nc(C)c(C(=O)Nc2nc3c(C)cccc3s2)o1,6,30*,10,17,3
O=C(Nc1nc(-c2ccco2)c(-c2ccco2)s1)C1CCC1,-5,28*,4,5,-4
COCCNC(=O)c1onc(CSc2ccc(C(C)C)cc2)c1C(=O)O,1,8,3,-3,18
NC(=S)n1[nH]c(-c2ccc([N+](=O)[O-])cc2)c(N=Nc2ccc(O)cc2)c1=O,1,32*,11,11,7
Cc1[nH]n(-c2ccccc2)c(=O)c1CCO,-11,2,3,-2,2
Cc1c(C(c2cccs2)c2c(C)n(C)n(-c3ccccc3)c2=O)c(=O)n(-c2ccccc2)n1C,6,6,5,1,6
CN(CC(=O)Nc1ccccc1C(F)(F)F)C(=O)c1cc(-c2cccs2)nn1-c1ccccc1,-1,3,10,-3,3
COc1ccc(S(=O)(=O)Oc2cccc(/C=N/N=C3/NC(=O)C(CC(=O)O)S3)c2)cc1 (stereo not given),11,6,10,5,28*
Cn1cccc1C(=O)OCC(=O)Nc1ccc2c(c1)CCC2,-2,28*,1,62*,-1
COc1ccc(Nc2nc(-c3sc(C)nc3C)cs2)c(OC)c1,5,27*,-5,9,6
COCc1nnc(NC(=O)CCCOc2ccccc2OC)s1,0,3,-13,0,8
Cc1ccc(-c2ccc(/C=N/NC(N)=S)o2)cc1,-1,7,11,6,5
Cc1cccc(C)c1NC(=O)CNC(=O)CNC(=O)c1ccc2ccccc2c1,-6,nt,nt,nt,nt
Nc1[nH]c(C(=O)c2ccccc2)c(-c2cccc(C(F)(F)F)c2)c1C(=O)NCCc1c[nH]c2ccccc12,-2,nt,nt,nt,nt
COCCN(C(=S)Nc1cccc(C)c1)C(C)c1cccs1 (stereo not given),-2,1,8,15,4
Cc1cc(S(=O)(=O)N2CCOCC2)ccc1OCC(=O)Nc1ccc(F)cc1F,-3,2,6,-5,2
O=C(N/N=C/c1ccc(-c2ccccc2C(=O)O)o1)c1cccs1,9,28*,0,4,3
Nc1ccccc1C(=O)/C=C/c1ccc2c(c1)OCO2,1,2,-1,2,-2
CCOc1ccc(NC(=S)Nc2ccc3nsnc3c2)cc1,8,18,54*,52*,34*
CCS(=O)(=O)c1ccc(O)c(NC(=O)c2ccc(S(=O)(=O)N3CCCCCC3)cc2)c1,1,28*,11,13,10
CC(=O)Nc1ccc(NC(=O)C(C)c2cccc(C(=O)c3ccccc3)c2)cc1 (stereo not given),-1,30*,6,-5,3
O=C(/C=C/c1ccccc1[N+](=O)[O-])OCC(=O)c1ccccc1,14,25*,1,29,4
CCOC(=O)Cc1nc2ccccc2[nH]1,-12,20,9,4,2
SMILES,TCR CD3 inh,pPAFAH FP inh,PAFAH1B3 FP inh,PAFAH2 FP inh,PAFAH1B2 inh
CCCCc1ccc(NC(=O)COC(=O)c2ccc3ncsc3c2)cc1,4,nt,nt,nt,nt
Cc1[nH]c2ccccc2c1C(=O)C(=O)NC1CC1,0,28*,3,1,3
O=C(NNC(=O)C12CC3CC(CC(Cl)(C3)C1)C2)c1csc(N2CCOCC2)n1,-8,0,3,11,33*
Cc1ccccc1NS(=O)(=O)c1ccc(NC(=O)c2ccco2)cc1,5,29*,12,-31,5
O=C(COC(=O)c1ccc2c(c1)C(=O)N(CCc1ccccc1)C2=O)Nc1ccc(OC(F)F)cc1,10,25*,7,-4,5
CC(=O)OC[C@]12CC[C@H]3[C@@](C)(CC[C@H]4C(C)(C)CCC[C@]34C)[C@@H]1C[C@H](C1=CC(=O)O[C@H]1OC(C)=O)O2,nt,50*,nt,nt,nt
N#Cc1ccc(OCC(O)CN2CCN(c3ncc(C(F)(F)F)cc3Cl)CC2)cc1 (stereo not given),1,-1,6,-6,1

# Assay outcomes deposited in PubChem by The Scripps Research Institute Molecular Screening Center.
